Assay results: PubChem BioAssay
The source made the active and inactive calls. Rule as the data show it, unless noted: active = inhibition above about 36%; inactive = the rest.

Tested on: transactivating tegument protein VP16 (Human herpesvirus 1)
Assay: compounds suppressing VP16-driven luciferase signal – cell-based, luminescence, single concentration, counter-screen for SRC2 inhibitor project (AID 652007)
Settings: cell-based VP16 transactivation luciferase reporter, at 8.9 µM, hits give high values

SMILES	inhibition
CCOC(=O)[C@]12CCCC=C1N(Cc1cccc3ccccc13)C(=O)[C@H](CC(=O)N1CCOCC1)C2	-7.43% (inactive)
O=C(NCCS(=O)(=O)N1CCN(c2ccc(F)cc2)CC1)c1ccc(Br)o1	-22.6% (inactive)
COc1ccccc1C(C)NC(=O)C1CCN(S(=O)(=O)c2cccs2)CC1 (stereo not given)	-3.74% (inactive)
Cc1onc(C(=O)N2CCC(Cc3ccccc3)CC2)c1[N+](=O)[O-]	-1.3% (inactive)
CCn1ccnc1CNC(=O)C1CCC(=O)N(Cc2ccccc2F)C1 (stereo not given)	-4.87% (inactive)
CCCCn1c(CCC)nc([N+](=O)[O-])c1Sc1ccc(Cl)cn1	13.2% (inactive)
CCOc1ccc(-c2cc(CCCC(=O)N3CCN(c4ccc(OC)cc4)CC3)no2)cc1	4.64% (inactive)
OC[C@@H]1CN(Cc2ccc(-c3ccccc3)cc2)C[C@H](n2cnc3c(NCc4ccc(F)cc4)ncnc32)O1	20.8% (inactive)
Cc1nc(S(=O)(=O)N(C)c2ccccc2)c(C#N)c(C)c1Cl	3.59% (inactive)
Cc1cc(C(=O)COC(=O)c2ccc(O)cc2O)c(C)n1-c1ccc(OC(F)F)cc1	12.6% (inactive)
CCn1c(Oc2ccccc2)nc2c1c(=O)n(C)c(=O)n2C	8.01% (inactive)
O=C(NCCCN1CCOCC1)c1ccc(CNS(=O)(=O)c2ccc(Br)cc2)cc1	-18.4% (inactive)
CCN(CC)S(=O)(=O)c1ccc(C)c(NC(=S)NC2CCCCC2)c1	8.38% (inactive)
O=[N+]([O-])c1ccc(Sc2nnnn2-c2ccccc2)nc1	12.5% (inactive)
COc1ccc(C(NC(=O)C2CCN(CCCOc3ccccc3)CC2)c2cccs2)cc1 (stereo not given)	-8.07% (inactive)
CC(=O)Nc1ccc(NC(=O)c2nc(S(=O)(=O)Cc3cccc(C)c3)ncc2Cl)cc1	21.6% (inactive)
O=C(O)c1cccc(CSc2nnc(-c3ccc(Cl)cc3)o2)c1	41.3% (active)
CC1(C(=O)NS(=O)(=O)Cc2ccccc2C(F)(F)F)CCN1C(=O)c1ccco1 (stereo not given)	0.06% (inactive)
CN(Cc1ccc(OC(F)F)cc1)C(=O)c1ccc(S(=O)(=O)N(C)c2ccccc2)cc1	-22.2% (inactive)
CCNC(=O)NC(=O)C(C)OC(=O)CCCSc1nc2ccccc2s1 (stereo not given)	14.4% (inactive)

SMILES	inhibition
CCN1C=CC(=C2C(=O)c3ccccc3C2=O)C=C1	42.3% (active)
O=C1c2ccccc2S(=O)(=O)N1Cc1nc2ccccc2s1	6.44% (inactive)
COc1cc(CNS(=O)(=O)c2ccc3c(c2)CC(C)N3C(=O)C2CCC2)cc(OC)c1OC (stereo not given)	5.37% (inactive)
CCCOc1ccc(C(=O)C(CN2CCOCC2)c2ccccc2)cc1 (stereo not given)	14% (inactive)
O=[N+]([O-])c1cccc(NC(=S)Nc2nc(-c3ccc(Cl)cc3Cl)cs2)c1	-15.8% (inactive)
COc1cccc(/C=C2\SC(=S)N(CCCC(=O)N3CCCCC3CCO)C2=O)c1 (stereo not given)	51.2% (active)
COc1ccc2c(c1)/C(=C\c1cccc(/C=C3/C(=O)Nc4ccc(OC)cc43)n1)C(=O)N2	90.5% (active)
CCCNC(=O)c1ccc(N2CCC3(CC2)CC(c2cccc(Br)c2)=NO3)c([N+](=O)[O-])c1	8% (inactive)
O=C(NCc1ccc(Cl)c(Cl)c1)c1cc(C2CCCCN2C(=O)CCc2ccccc2)on1 (stereo not given)	-6.3% (inactive)
COc1cccc(N2CCN(c3ncnc4c3[nH]c3ccccc34)CC2C)c1 (stereo not given)	63.8% (active)
O=C(Nc1cccc(F)c1)c1cccnc1	1.51% (inactive)
COCCNC(=O)/C(C#N)=C/c1cc(C(C)C)c(OC)cc1C	-4.35% (inactive)
COc1ccc(CNC(=O)C2CCCN(Cc3nc(-c4cccc(C)c4)oc3C)C2)cc1 (stereo not given)	-10.5% (inactive)
Oc1ccc(N=Nc2ccc3c(c2)OCCO3)c2ncccc12	-13.1% (inactive)
CCC(C)C(NC(=O)OCc1ccccc1)C(=O)OCN1C(=O)c2ccccc2C1=O (stereo not given)	-13.9% (inactive)
COc1ccccc1-c1cc2nc(C)c(CCC(=O)NCc3ccco3)c(C)n2n1	-5.98% (inactive)
N=c1c2c3c(sc2ncn1N)CCCCC3	2.99% (inactive)
N/C(=N\OC(=O)c1ccc2ccccc2c1)c1ccccn1	-38.3% (inactive)
Cc1ccccc1C(=O)N1CCN(c2ccc(NC(=O)c3ccccc3[N+](=O)[O-])cc2)CC1	-22% (inactive)
COc1ccc(N2CCN(C3CCCN(S(=O)(=O)c4ccc(C)cc4C)C3)CC2)cc1 (stereo not given)	-13% (inactive)

Molecular target: Nuclear receptor coactivator 2 (Homo sapiens) (UniProt Q15596)
Assay: inhibition of GAL4-SRC2 driven luciferase expression – cell-based, luminescence, HEK293, triplicate, confirmation (AID 652008;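 active = mean inhibition above 46.5%, the solvent-only control mean plus 3 SD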;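 also: 0% = DMSO-treated cells and 100% = Gossypol at 36 µM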)
Settings: HEK293 GAL4-SRC2 luciferase reporter, at 8.9 µM, hits give high values

Chain of Nuclear receptor coactivator 2 (Homo sapiens) (Q15596 whole entry, looked up, the tested form may be a part): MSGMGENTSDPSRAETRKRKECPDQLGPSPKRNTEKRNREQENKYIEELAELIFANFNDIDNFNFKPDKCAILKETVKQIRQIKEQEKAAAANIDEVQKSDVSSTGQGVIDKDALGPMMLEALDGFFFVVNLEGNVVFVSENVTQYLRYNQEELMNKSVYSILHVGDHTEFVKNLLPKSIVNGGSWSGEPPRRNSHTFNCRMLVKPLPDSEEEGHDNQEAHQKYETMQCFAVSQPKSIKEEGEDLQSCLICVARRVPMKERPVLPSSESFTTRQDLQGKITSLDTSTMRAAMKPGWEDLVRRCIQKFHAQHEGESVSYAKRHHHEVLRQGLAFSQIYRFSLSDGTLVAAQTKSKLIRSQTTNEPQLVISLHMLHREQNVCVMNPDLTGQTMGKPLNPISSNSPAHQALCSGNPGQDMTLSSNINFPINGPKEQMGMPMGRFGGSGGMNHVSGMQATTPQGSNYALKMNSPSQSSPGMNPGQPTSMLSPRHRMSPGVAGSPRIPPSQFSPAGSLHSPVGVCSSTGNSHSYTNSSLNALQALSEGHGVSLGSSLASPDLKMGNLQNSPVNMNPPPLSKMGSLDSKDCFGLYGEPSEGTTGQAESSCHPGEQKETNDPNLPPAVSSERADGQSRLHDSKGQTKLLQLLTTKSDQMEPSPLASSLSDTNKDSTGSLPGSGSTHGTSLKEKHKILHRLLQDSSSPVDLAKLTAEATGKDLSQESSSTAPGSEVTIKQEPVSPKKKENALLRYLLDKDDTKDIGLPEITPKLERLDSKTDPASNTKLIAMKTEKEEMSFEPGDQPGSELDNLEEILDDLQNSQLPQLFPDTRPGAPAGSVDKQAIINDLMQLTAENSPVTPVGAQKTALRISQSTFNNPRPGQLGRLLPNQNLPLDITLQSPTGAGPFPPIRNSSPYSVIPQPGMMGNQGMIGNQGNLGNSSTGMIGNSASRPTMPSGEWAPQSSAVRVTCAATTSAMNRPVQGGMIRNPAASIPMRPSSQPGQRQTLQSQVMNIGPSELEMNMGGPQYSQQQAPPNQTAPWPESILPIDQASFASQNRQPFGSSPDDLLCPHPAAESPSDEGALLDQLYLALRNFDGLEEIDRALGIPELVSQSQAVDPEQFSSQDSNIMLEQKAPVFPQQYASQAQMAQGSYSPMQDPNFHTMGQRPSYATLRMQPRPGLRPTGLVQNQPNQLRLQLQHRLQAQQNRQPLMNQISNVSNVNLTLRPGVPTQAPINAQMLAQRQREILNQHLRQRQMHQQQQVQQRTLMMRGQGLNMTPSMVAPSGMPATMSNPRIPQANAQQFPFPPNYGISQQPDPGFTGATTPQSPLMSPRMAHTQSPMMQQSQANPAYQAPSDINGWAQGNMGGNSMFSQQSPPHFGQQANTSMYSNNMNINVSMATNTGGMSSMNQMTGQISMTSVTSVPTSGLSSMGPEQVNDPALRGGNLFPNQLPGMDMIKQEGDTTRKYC

SMILES	inhibition
CCOC(=O)[C@]12CCCC=C1N(Cc1cccc3ccccc13)C(=O)[C@H](CC(=O)N1CCOCC1)C2	-11% (inactive)
O=C(NCCS(=O)(=O)N1CCN(c2ccc(F)cc2)CC1)c1ccc(Br)o1	-4.89% (inactive)
COc1ccccc1C(C)NC(=O)C1CCN(S(=O)(=O)c2cccs2)CC1 (stereo not given)	6.18% (inactive)
Cc1onc(C(=O)N2CCC(Cc3ccccc3)CC2)c1[N+](=O)[O-]	5.37% (inactive)
CCn1ccnc1CNC(=O)C1CCC(=O)N(Cc2ccccc2F)C1 (stereo not given)	-23.7% (inactive)
CCCCn1c(CCC)nc([N+](=O)[O-])c1Sc1ccc(Cl)cn1	20.7% (inactive)
CCOc1ccc(-c2cc(CCCC(=O)N3CCN(c4ccc(OC)cc4)CC3)no2)cc1	18.6% (inactive)
OC[C@@H]1CN(Cc2ccc(-c3ccccc3)cc2)C[C@H](n2cnc3c(NCc4ccc(F)cc4)ncnc32)O1	22.9% (inactive)
Cc1nc(S(=O)(=O)N(C)c2ccccc2)c(C#N)c(C)c1Cl	40.9% (inactive)
Cc1cc(C(=O)COC(=O)c2ccc(O)cc2O)c(C)n1-c1ccc(OC(F)F)cc1	35.1% (inactive)
CCn1c(Oc2ccccc2)nc2c1c(=O)n(C)c(=O)n2C	42.6% (inactive)
O=C(NCCCN1CCOCC1)c1ccc(CNS(=O)(=O)c2ccc(Br)cc2)cc1	19.1% (inactive)
CCN(CC)S(=O)(=O)c1ccc(C)c(NC(=S)NC2CCCCC2)c1	-9.1% (inactive)
O=[N+]([O-])c1ccc(Sc2nnnn2-c2ccccc2)nc1	40.7% (inactive)
COc1ccc(C(NC(=O)C2CCN(CCCOc3ccccc3)CC2)c2cccs2)cc1 (stereo not given)	3.49% (inactive)
CC(=O)Nc1ccc(NC(=O)c2nc(S(=O)(=O)Cc3cccc(C)c3)ncc2Cl)cc1	50.8% (active)
O=C(O)c1cccc(CSc2nnc(-c3ccc(Cl)cc3)o2)c1	43.1% (inactive)
CC1(C(=O)NS(=O)(=O)Cc2ccccc2C(F)(F)F)CCN1C(=O)c1ccco1 (stereo not given)	-19.7% (inactive)
CN(Cc1ccc(OC(F)F)cc1)C(=O)c1ccc(S(=O)(=O)N(C)c2ccccc2)cc1	-12.8% (inactive)
CCNC(=O)NC(=O)C(C)OC(=O)CCCSc1nc2ccccc2s1 (stereo not given)	22.5% (inactive)

SMILES	inhibition
CCN1C=CC(=C2C(=O)c3ccccc3C2=O)C=C1	58.6% (active)
O=C1c2ccccc2S(=O)(=O)N1Cc1nc2ccccc2s1	31.4% (inactive)
COc1cc(CNS(=O)(=O)c2ccc3c(c2)CC(C)N3C(=O)C2CCC2)cc(OC)c1OC (stereo not given)	29.3% (inactive)
CCCOc1ccc(C(=O)C(CN2CCOCC2)c2ccccc2)cc1 (stereo not given)	53.9% (active)
O=[N+]([O-])c1cccc(NC(=S)Nc2nc(-c3ccc(Cl)cc3Cl)cs2)c1	9.75% (inactive)
COc1cccc(/C=C2\SC(=S)N(CCCC(=O)N3CCCCC3CCO)C2=O)c1 (stereo not given)	52.2% (active)
COc1ccc2c(c1)/C(=C\c1cccc(/C=C3/C(=O)Nc4ccc(OC)cc43)n1)C(=O)N2	76.2% (active)
CCCNC(=O)c1ccc(N2CCC3(CC2)CC(c2cccc(Br)c2)=NO3)c([N+](=O)[O-])c1	7.7% (inactive)
O=C(NCc1ccc(Cl)c(Cl)c1)c1cc(C2CCCCN2C(=O)CCc2ccccc2)on1 (stereo not given)	12.6% (inactive)
COc1cccc(N2CCN(c3ncnc4c3[nH]c3ccccc34)CC2C)c1 (stereo not given)	12.8% (inactive)
O=C(Nc1cccc(F)c1)c1cccnc1	-2.72% (inactive)
COCCNC(=O)/C(C#N)=C/c1cc(C(C)C)c(OC)cc1C	16.8% (inactive)
COc1ccc(CNC(=O)C2CCCN(Cc3nc(-c4cccc(C)c4)oc3C)C2)cc1 (stereo not given)	0.33% (inactive)
Oc1ccc(N=Nc2ccc3c(c2)OCCO3)c2ncccc12	13.6% (inactive)
CCC(C)C(NC(=O)OCc1ccccc1)C(=O)OCN1C(=O)c2ccccc2C1=O (stereo not given)	-8.71% (inactive)
COc1ccccc1-c1cc2nc(C)c(CCC(=O)NCc3ccco3)c(C)n2n1	17.5% (inactive)
N=c1c2c3c(sc2ncn1N)CCCCC3	-23.5% (inactive)
N/C(=N\OC(=O)c1ccc2ccccc2c1)c1ccccn1	-34.3% (inactive)
Cc1ccccc1C(=O)N1CCN(c2ccc(NC(=O)c3ccccc3[N+](=O)[O-])cc2)CC1	12.1% (inactive)
COc1ccc(N2CCN(C3CCCN(S(=O)(=O)c4ccc(C)cc4C)C3)CC2)cc1 (stereo not given)	29.6% (inactive)
